# Where “and” joins values, the source holds several entries; their conditions need not be identical. Equal values may be shown once. Calls of active or inactive are those of the source.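 How the source made its calls, unless noted: active means z-score of at least 1.8 in each of two replicates, scored against plate mean and spread of sample wells; inactive means the rest.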
# Assays:
# [1] = P. berghei load reduction in hepatocytes – cell-based, HepG2, luciferase luminescence, HepG2 viability, primary screen (AID 624349; in the data active means parasite load remaining mostly below about 12%, no sharp cut-off; inactive means mostly above about 10%;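 further: 100% = mean of DMSO negative control wells on the same plate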); settings: P. berghei liver stage in HepG2, luciferase luminescence, concentration not given here; parasite load remaining: stronger effect = lower value; viability: measured here: HepG2 viability without parasites
# [2] = Wnt pathway potentiators raising nuclear beta-catenin – imaging, WNT3A-conditioned medium, mouse C2C12, NPC library, primary screen (AID 1117326; in the data active means nuclear beta-catenin stimulation mostly above about 4.2%, no sharp cut-off; inactive means mostly below about 10%); settings: stronger effect = higher value
# [3] = stimulators of insulin release from INS-1E, primary screen, cell-based, 5 mM glucose, NPC library (AID 1117329;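 active means compound raises insulin release from rat beta cells at 5 mM glucose, no numeric limit stated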); settings: rat INS-1E insulin secretion, at 10 µM, stronger effect = higher value
# [4] = growth inhibition of GSK3B-pretreated HCT116 cells – cell-based, CellTiter-Glo, 0.2 to 20 µM (AID 1117336;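 active means compounds lowering colon cancer cell viability after pretreatment blocking the GSK3B kinase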); settings: HCT116 viability after GSK3B inhibitor, at 20 µM, stronger effect = higher value
# [5] = inhibition of endothelial tube formation, primary screen, imaging, VEGF stimulated, CD31 staining, tube area, NPC library (AID 1117340;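 active means compound that reduces growth-factor-driven endothelial tube area in a mixed cell culture, no cutoff stated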); settings: VEGF-stimulated ADSC/ECFC co-culture, at 10 µM, stronger effect = higher value
# [6] = GLP1 release stimulators, primary, NCI-H716, NPC library (AID 1117341;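 active means compound raises GLP1 secretion from the human gut endocrine cells, with no numeric limit stated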); settings: NCI-H716 cells, at 10 µM, stronger effect = higher value
# [7] = HCT116 colon cancer cell growth inhibition, primary screen, CellTiter-Glo luminescence, NPC library (AID 1117342;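 active means compounds that lower survival of HCT116 colon cancer cells in the luminescence readout, no numeric limit stated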); settings: at 20 µM (top of the series)
# [8] = reduced SW480 viability measured with CellTiter-Glo, NPC library, primary (AID 1117343;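 active means compounds that lower viability of the colon cancer cells in the luminescence readout, with no numeric limit stated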); settings: CellTiter-Glo luminescence; at 20 µM (top of the series)
# [9] = NPC library primary testing for decreased DLD-1 cell viability via CellTiter-Glo (AID 1117346;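 active means compounds that lower survival of DLD-1 colon cancer cells in the luminescence readout, no cutoff given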); settings: DLD-1 viability, CellTiter-Glo luminescence; at 20 µM (top of the series)
# [10] = EMT-state selective cytotoxicity in co-culture – imaging, PC-3E GFP, TEM4-18 mCherry, primary screen (AID 1345086;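 active means compounds killing one labelled cell type while sparing the other, by normalised counts and ratio limits, not self-fluorescent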;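 further: cells exposed to compound for 72 h before imaging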;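 on red/green cell ratio (normalised): normalised mesenchymal count divided by normalised epithelial count so high means epithelial killing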); settings: PC-3E GFP / TEM4-18 mCherry co-culture, imaging cell counts, at 1 µM
# [11] = system: Aerobactin synthetase IucA (Klebsiella pneumoniae hvKP1); experiment: IucA enzyme inhibition, primary screen, biochemical, Spectrum library (AID 1346200; call rule not given here;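 further: 100% = wells without compound and 0% = wells lacking enzyme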); settings: malachite green pyrophosphate, A620, at 8 µM, stronger effect = lower value
# [12] = viability loss with induced miR-34 in A549 – imaging, A549 dox-inducible miR-34, nuclei and caspase counts, primary screen (AID 1347080;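 active means compounds whose cell count with miR-34 switched on is under 0.7 times the count with it off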); settings: A549 miR-34 inducible, Hoechst nuclei count, 48 h
# [13] = target: NAD(+) hydrolase SARM1 (Homo sapiens) (UniProt Q6SZW1); experiment: blocking NAD cleavage by SARM1 SAM-TIR – cell lysate, NAD-Glo luminescence (AID 1508614;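 active means compound whose remaining NAD level is above about 45 nM, limit read from the data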); settings: SAM-TIR HEK293T lysate NADase, at 1 µM, stronger effect = higher value
# NAD(+) hydrolase SARM1 (Homo sapiens), sequence (Q6SZW1 whole entry, looked up, the tested form may be a part): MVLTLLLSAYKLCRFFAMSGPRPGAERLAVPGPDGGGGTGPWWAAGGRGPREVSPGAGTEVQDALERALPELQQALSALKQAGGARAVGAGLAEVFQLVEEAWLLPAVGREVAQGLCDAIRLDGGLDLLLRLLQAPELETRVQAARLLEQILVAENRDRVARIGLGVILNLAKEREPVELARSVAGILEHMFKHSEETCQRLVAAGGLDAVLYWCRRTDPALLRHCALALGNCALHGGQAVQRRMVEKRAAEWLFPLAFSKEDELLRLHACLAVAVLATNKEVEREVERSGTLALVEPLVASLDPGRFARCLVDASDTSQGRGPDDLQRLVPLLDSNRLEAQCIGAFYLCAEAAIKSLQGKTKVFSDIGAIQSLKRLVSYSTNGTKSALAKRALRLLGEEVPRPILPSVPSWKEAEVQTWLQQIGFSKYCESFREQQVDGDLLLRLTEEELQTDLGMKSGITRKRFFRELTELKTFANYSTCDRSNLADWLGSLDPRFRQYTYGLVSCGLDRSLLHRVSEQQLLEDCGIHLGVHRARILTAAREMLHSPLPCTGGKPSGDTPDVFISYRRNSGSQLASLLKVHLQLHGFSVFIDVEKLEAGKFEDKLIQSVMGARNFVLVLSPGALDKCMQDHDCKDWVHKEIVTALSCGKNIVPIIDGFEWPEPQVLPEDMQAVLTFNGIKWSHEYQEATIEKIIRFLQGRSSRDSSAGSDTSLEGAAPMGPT
# [14] = target: Mitogen-activated protein kinase 7 (Homo sapiens) (UniProt Q13164); experiment: Gal4-ERK5 driven luciferase induction – cell-based, HTS, primary screen (AID 1508626;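 active means luciferase signal above three times the same-plate solvent-only control wells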;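 further: luciferase driven by Gal4-ERK5 fusion binding five Gal4 sites before minimal TATA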); settings: HeLa Gal4-ERK5 transactivation, 18 h, at 5 µM, stronger effect = higher value
# Mitogen-activated protein kinase 7 (Homo sapiens), sequence (Q13164 whole entry, looked up, the tested form may be a part): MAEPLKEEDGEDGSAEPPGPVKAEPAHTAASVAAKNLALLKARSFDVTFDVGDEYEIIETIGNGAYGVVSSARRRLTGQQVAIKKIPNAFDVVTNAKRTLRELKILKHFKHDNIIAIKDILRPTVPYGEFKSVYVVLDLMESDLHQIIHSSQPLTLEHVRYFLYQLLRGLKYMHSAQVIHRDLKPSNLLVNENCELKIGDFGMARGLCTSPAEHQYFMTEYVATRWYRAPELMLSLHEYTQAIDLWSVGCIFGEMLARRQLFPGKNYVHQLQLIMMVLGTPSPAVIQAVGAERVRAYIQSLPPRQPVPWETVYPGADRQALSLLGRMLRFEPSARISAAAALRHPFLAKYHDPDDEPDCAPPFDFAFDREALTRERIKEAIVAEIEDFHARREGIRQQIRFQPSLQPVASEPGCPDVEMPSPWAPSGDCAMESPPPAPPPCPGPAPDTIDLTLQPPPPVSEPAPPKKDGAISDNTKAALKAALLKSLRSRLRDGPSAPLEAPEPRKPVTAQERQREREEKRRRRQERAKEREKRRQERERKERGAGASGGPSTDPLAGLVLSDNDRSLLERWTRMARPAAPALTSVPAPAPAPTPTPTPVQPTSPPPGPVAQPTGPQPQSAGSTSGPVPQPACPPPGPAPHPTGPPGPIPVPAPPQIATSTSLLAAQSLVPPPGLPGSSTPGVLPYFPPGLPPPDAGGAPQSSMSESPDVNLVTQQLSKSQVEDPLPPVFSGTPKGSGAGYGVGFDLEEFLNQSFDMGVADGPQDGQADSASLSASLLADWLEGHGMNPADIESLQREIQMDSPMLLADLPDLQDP
# [15] = MELAS cybrid and Rieske KO viability enhancers – cell-based, MELAS cybrids, Rieske KO mouse fibroblasts, CellTiter-Glo, primary screen (AID 1508586;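 active means mean z-score across replicates of 1.96 or higher in either the MELAS or the Rieske mutant cell line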;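 further: z relative to plate mean and SD of compound and empty wells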); settings: low glucose
# [16] = galactose survival enhancers in mitochondrial complex I cybrids – cell-based, galactose medium, ATP luminescence, primary screen (AID 1645843); settings: complex I mutant cybrid cells, 72 h, stronger effect = higher value;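 further: positive z means more ATP and so rescue of galactose-driven cybrid death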
# [17] = MELAS cybrid survival, CellTiter-Glo 48 h, stronger effect = higher value
# [18] = Rieske KO mouse fibroblast survival, CellTiter-Glo 72 h
smiles,measurement,setting,value
Nc1ccc([As](=O)(O)O)cc1,parasite load remaining,[1],57.3% (inactive)
same,viability,[1],124%
same,nuclear beta-catenin stimulation,[2]; at 10 µM,1.1% (inactive)
same,nuclear beta-catenin stimulation,"[2]; stimulation, at 2 µM",0.8%
same,insulin secretion stimulation,[3],-1.7% (inactive)
same,viability decrease,[4],-4.2% (inactive)
same,tube area decrease,[5],-12.5% (inactive)
same,GLP1 secretion stimulation,[6],0.9% (inactive)
same,inhibition of viability,[7],26% (inactive)
same,viability decrease (inhibition),[8],2.1% (inactive)
same,viability decrease (inhibition),[9],-7.6% (inactive)
same,red/green cell ratio (normalised),[10]; actives lie on both sides,0.96 (inactive)
same,normalised cell number,[10]; measured here: epithelial PC-3E GFP cell survival,1.12
same,normalised cell number,[10]; measured here: mesenchymal TEM4-18 mCherry cell survival,1.07
same,activity remaining,[11],117% (inactive)
same,fold change,[12]; stronger effect = lower value,0.904 (inactive)
same,fold change,[12]; measured here: relative caspase fold change +Dox/-Dox,4.85
same,cell count,"[12]; measured here: total cells with miR-34 induction, stronger effect = lower value",12200
same,cell count,[12]; measured here: total cells without miR-34 induction,13500
same,remaining NAD,[13],10 nM (inactive)
same,luciferase signal,[14],48 AU (inactive)
C#CCN(C)[C@H](C)Cc1ccccc1,nuclear beta-catenin stimulation,[2]; at 10 µM,-2% (inactive)
same,nuclear beta-catenin stimulation,"[2]; stimulation, at 2 µM",0.7%
same,insulin secretion stimulation,[3],1.2% (inactive)
same,viability decrease,[4],1.9% (inactive)
same,tube area decrease,[5],-3.8% (inactive)
same,GLP1 secretion stimulation,[6],1.9% (inactive)
same,inhibition of viability,[7],6.37% (inactive)
same,viability decrease (inhibition),[8],10.9% (inactive)
same,viability decrease (inhibition),[9],8.8% (inactive)
same,z-score,[15]; [17],-1.17 (inactive) and -0.00892 (inactive)
same,z-score,[15]; [18],-0.0749 and -0.112
same,remaining NAD,[13],10 nM (inactive)
same,z-score,[16],1.24 (inactive) and 0.63 (inactive)
CCOC(=O)c1cncn1C(C)c1ccccc1 (stereo not drawn),parasite load remaining,[1],51% (inactive) and 69.2% (inactive)
same,viability,[1],95.5% and 111%
same,nuclear beta-catenin stimulation,[2]; at 10 µM,1.8% (inactive)
same,nuclear beta-catenin stimulation,"[2]; stimulation, at 2 µM",3.6%
same,insulin secretion stimulation,[3],-0.5% (inactive)
same,viability decrease,[4],-7.2% (inactive)
same,tube area decrease,[5],11% (inactive)
same,GLP1 secretion stimulation,[6],-1.9% (inactive)
same,inhibition of viability,[7],-15.8% (inactive)
same,viability decrease (inhibition),[8],22.4% (inactive)
same,viability decrease (inhibition),[9],-22.4% (inactive)
same,z-score,[15]; [17],-0.441 (inactive)
same,z-score,[15]; [18],0.585
same,z-score,[16],0.035 (inactive) and 0.295 (inactive)

# Reference: PubChem BioAssay
